Measured values taken from PubChem BioAssay AID2314 (National Center for Advancing Translational Sciences (NCATS), 2010).
In all, about 300,000 compounds went through this assay and about 37,000 (12%) were called active. The sample as a whole holds a higher share of actives than the screen did. Values without a mark were called inactive. No stated cut-off is given here; in the data, active means max response mostly above about 13% (no sharp cut-off); inactive means mostly below about 14%.

Assay: Cycloheximide Counterscreen for Small Molecule Inhibitors of Shiga Toxin; further: read at 38.3 µM for the half of the compounds with a filed dose; 0% is about no effect
Conditions: cell reporter, cycloheximide protein synthesis inhibition counterscreen; hits give high values

Row | Structure (SMILES) | max response
1 | CCCc1cc(=O)oc2c(C)c(OCC(=O)NCc3ccccn3)ccc12 | -0.405%
2 | Cc1sc(NC(=S)NC(=O)c2cccs2)nc1-c1ccc(CC(C)C)cc1 | 9.37%
3 | CSCC[C@H](NC(=O)N1CCn2c1nc1ccccc12)C(=O)NCc1ccc2c(c1)OCO2 | 0.519%
4 | COC(=O)c1ccc(NC(=O)CSc2nnc(C3CC3)n2C)cc1 | -2.61%
5 | O=C(c1cc(COc2ccc(F)c(F)c2)on1)N1CCOCC1 | 42.1% (active)
6 | CCOC(=O)CSC1=N/C(=C/c2ccc(-n3cncn3)cc2)C(=O)N1C(C)=O | -4.18%
7 | COc1ccc(C2CC(c3ccccc3)=NN2C(=O)CSc2nccc(=O)[nH]2)cc1 (centres undefined) | 40% (active)
8 | CN(C)/C=C(\C=[N+](C)C)c1[nH]ncc1[N+](=O)[O-] | -6.11%
9 | OC(c1nnc(-c2ccccc2)o1)c1cccs1 (centres undefined) | 76.9% (active)
10 | COc1ccc(OC)c(C(C)NC(=S)Nc2ccc(S(=O)(=O)Nc3ncccn3)cc2)c1 (centres undefined) | -0.745%
11 | CCOC(=O)N1CCN(Cc2nc(N)nc(Nc3ccc(C)cc3)n2)CC1 | 5.78%
12 | O=S(O)S(=O)(=O)O | -2.81%
13 | COc1ccc(CN2CC(C(=O)NCCc3ccc(Cl)cc3)CC2=O)cc1 (centres undefined) | -3.25%
14 | Oc1ccc(C2Nc3cccc4cccc(c34)N2)cc1 | -1.27%
15 | c1ccc(-c2ccc(OCCN3CCOCC3)cc2)cc1 | 47.6% (active)
16 | CC(=O)c1cccc(NC(=O)C2CCCN(S(=O)(=O)c3cccc4nonc34)C2)c1 (centres undefined) | -1.65%
17 | COc1ccc(N(C(=O)c2snc(C(N)=O)c2N)C(C(=O)NC2CCCC2)c2ccco2)cc1OC (centres undefined) | -2.38%
18 | CC(=O)c1ccc(NC(=O)c2ccc(-n3cncn3)c([N+](=O)[O-])c2)cc1 | 5.03%
19 | Cc1cc(C)cc(C(=O)N(CCc2ccccc2)C2=CC3CCC(C2)N3C)c1 (centres undefined) | 3.92%
20 | COc1cc(OC)cc(C(=O)NCCSCc2ccc(Cl)cc2)c1 | 11.2%

Row | Structure (SMILES) | max response
21 | CC(=O)Nc1ccc(S(=O)(=O)Nc2cccc(NC(=O)C(C)(C)C)c2)cc1 | 4.2%
22 | COc1ccc(-n2cc(CN(C)Cc3n[nH]c(=O)[nH]3)c(-c3cccc(F)c3)n2)cc1 | 4.9%
23 | C/C(=N\NC(=O)c1ccccc1F)c1ccccn1 | 31.8% (active)
24 | CC(=NCc1ccc2c(c1)OCO2)C1=C(O)c2ccccc2C1=O | 14.2% (active)
25 | COc1ccc(OC)c(CCNC(=O)CCn2ccc3cc(S(=O)(=O)N4CCCC4)ccc32)c1 | -1.39%
26 | COc1ccc2c(c1)N(C)/C(=C1/SC(=S)N(NC(C)=O)C1=O)S2 | 5.97%
27 | COc1ccccc1N1CCN(S(=O)(=O)c2ccc3c(c2)NC(=O)CS3)CC1 | 5.75%
28 | COc1ccc(S(=O)(=O)Nc2cccc3cccnc23)c(N)c1 | 23.5%
29 | CCOc1cc(/C=N/O)ccc1OCc1ccccc1F | 30.7% (active)
30 | CCN1/C(=C/c2ccc3ccc(C)cc3[n+]2CC)Sc2ccccc21 | 11.9% (active)
31 | COc1cc(C2C(C(=O)c3ccco3)=C(O)C(=O)N2c2cc(C)on2)ccc1OCc1ccccc1 (centres undefined) | -4.25%
32 | C=CCn1c2ccccc2c2nnc(SCc3[nH]c(=O)[nH]c3C(=O)CCCCC(=O)OCC)nc21 | 2.1%
33 | Cc1cccc(CSc2nnc(Cn3c(=O)sc4ccccc43)n2C)c1 | -3.59%
34 | Nc1nc(SCC(=O)NCCN2CCOCC2)nc2sc3c(c12)CCC3 | -2.27%
35 | CCOC(OCC)c1ccc(/C=C\c2nccc(N)n2)cc1 | 38.5% (active)
36 | Cn1c(=O)n(Cc2ccco2)c(=N)c2c3c(sc21)CCCC3 | -4.49%
37 | CCc1ccc2oc(=O)cc(CN3CCCCC3C)c2c1 (centres undefined) | 10.3%
38 | COc1ccc(-c2cc(C(=O)N3CCN(Cc4ccc5c(c4)OCO5)CC3)on2)cc1OC | -9.89%
39 | C=CCN1C(=O)C(O)(CC(=O)c2ccccn2)c2ccccc21 (centres undefined) | -4.4%
40 | CCN(CC)S(=O)(=O)c1ccc(NC(=O)c2cccnc2Cl)c(NC(=O)c2cccnc2Cl)c1 | -1.75%

Row | Structure (SMILES) | max response
41 | N#Cc1c(NC(=O)CCCl)sc2c1CCCCC2 | 21.9% (active)
42 | COc1ccc(CN(C)C(=O)CC(c2ccccc2)c2ccccc2)cc1 | -2.05%
43 | COc1ccc(NC(=O)CN(C)S(=O)(=O)c2ccccc2)cc1OC | -1.84%
44 | COc1ccc(C(=O)NC(=S)Nc2ccc(N3CCCC3)cc2)cc1OC | -0.974%
45 | CC(C)CC(=O)NC(=S)Nc1cc(C(=O)O)ccc1Cl | -4.75%
46 | O=C(Oc1ccc(F)cc1)N1CCOCC1 | -1.5%
47 | CCN(CC)C(=O)c1sc2nc(-c3ccccc3)ccc2c1N | 63.5% (active)
48 | O=C(Cc1ccccc1F)NC1CCSc2ccccc21 (centres undefined) | -2.13%
49 | COc1ccc(NC(=O)c2sc(N)nc2-c2ccccc2)cc1 | 1.95%
50 | O=C(NC1CCN(Cc2ccccc2)CC1)c1ccc(Oc2cc(Cl)cc(Cl)c2)o1 | -0.55%
51 | Cc1noc(C)c1CCC(=O)O | -2.43%
52 | Cc1ccc(-c2nc(SCC(=O)Nc3ccccc3OC(F)F)c3c(C)c(C(=O)O)sc3n2)cc1 | -2.74%
53 | CCOC(=O)c1c(S(=O)(=O)NCC(=O)Nc2ccc(C)cc2)c(C)n(C)c1C | -0.626%
54 | COc1ccc(-n2c(=O)[nH]c3cc(C(=O)NCCc4ccc(OC)c(OC)c4)ccc3c2=O)c(OC)c1 | 0.206%
55 | O=C(NCCc1ccccc1Cl)C1CCC(=O)N(CCCc2ccccc2)C1 (centres undefined) | -1.41%
56 | Cc1ccc(Cn2ccc(NC(=O)c3cc(C(C)C)on3)n2)cc1 | 48% (active)
57 | Cc1ccc(-c2csc(NNC(=O)c3ccccc3)n2)cc1 | -2.93%
58 | O=C(O)c1ccc(/C=C2\SC(=S)N(NC(=O)c3ccc(Br)cc3)C2=O)cc1 | -2.52%
59 | O=C(NCCO)C(=O)NCC(c1ccc2c(c1)OCO2)N1CCN(c2ccc(F)cc2)CC1 (centres undefined) | -1.46%
